Among all 310,000 compounds or so, about 410 (0.13%) were called active. Roughly 2% stayed inconclusive and do not appear here. No rule for the calls is given here. The list is a sample of the results. Results with a measured potency or affinity are listed apart.
assay: RSV antiviral activity via CPE protection, HEp-2 cells, primary 10 µM value included (AID 2391); conditions: RSV-induced CPE inhibition, at 10 µM, active compounds read high

CPE inhibition, inactive:
Cc1ccc(S(=O)(=O)NC(C)(C)CN2CCNCC2)cc1 -0.5%, O=C(CCCCCN1C(=O)c2cccc3cccc(c23)C1=O)N1CCOCC1 2.04%, CCCc1c(C(=O)Nc2ccc(F)cc2)cnn1-c1ccccc1 3.97%, CCCc1c(NC(=O)Nc2ccc(F)cc2)cnn1-c1ccc(Cl)cc1 4.89%, O=C(c1ccco1)N1CCN(c2ccccc2F)CC1 0.67%, CNC(=O)N1c2ccccc2C=Cc2ccccc21 0.96%, CCN(CC)C(=O)N1c2ccccc2Sc2ccccc21 11.5%, COc1cc(NC(=S)NC(=O)c2cc(C)cc(C)c2)ccc1NC(=O)c1cccs1 7.54%, COc1cc(NC(=S)NC(=O)c2c(OC)cccc2OC)ccc1NC(=O)c1cccs1 2.67%, COc1cccc(C(=O)Nc2cc(NC(=O)c3cccs3)ccc2C)c1 10.5%, Cc1ccc(NC(=O)c2cccs2)cc1NC(=O)c1ccccc1Cl 2.07%, CCCCN(C)CCNC(=O)c1cn(C)c(=O)c2c1c1ccccc1n2C 1.07%, COc1ccc(OC)c(C2C(C#N)=C(N)N(N(C)C)C3=C2C(=O)CC(C)(C)C3)c1 (configuration not stated) 1.69%, Nc1ccc2nc(SCC(=O)N3CCOCC3)sc2c1 0.05%, CCN(CC)CCNC(=O)c1ccc(NC(=O)Cc2ccccc2F)cc1 -0.24%, COc1ccc(Cl)cc1NC(=O)NCc1cccnc1 2.51%, Nc1nnnn1/N=C/c1ccc(Br)cc1 7.9%, Nc1nnnn1/N=C/c1ccc(F)cc1 1.72%, O=C(COc1ccccc1[N+](=O)[O-])OCCCOC(=O)COc1ccccc1[N+](=O)[O-] 0.68%, CCN1/C(=C2\C(=O)N(C)C(=S)N2c2ccccc2)C=Cc2ccccc21 1.96%, CC1(C)Cc2cccc(OCC(=O)Nc3cccnc3)c2O1 0.28%, CC1(C)Cc2cccc(OCC(=O)Nc3nccs3)c2O1 1.37%, COc1ccc(C)cc1Nc1n[n+](-c2ccccc2)c(-c2cc(OC)c(OC)cc2Br)s1 13.7%, COC(=O)c1cc(NS(=O)(=O)c2ccc(NCc3cccnc3)c([N+](=O)[O-])c2)cc(C(=O)OC)c1 1.44%, COc1ccccc1NC(=O)N1CCN(c2ccc3nnc(-c4ccc(F)cc4)n3n2)CC1 20.8%, CCSc1ccccc1C(=O)N1CCC2(CC1)CC(=O)c1ccccc1O2 2.51%, COc1cccc(NC(=O)COc2cccc3c2CCNC3=O)c1 -2.16%, Cc1ccccc1NC(=O)COc1cccc2c1CCNC2=O -2.82%, CCOC(=O)NC(Nc1ccc(C)cn1)(C(F)(F)F)C(F)(F)F 0.51%, Cc1cccc(C(=O)NC2CCN(CC(=O)N3CCOCC3)CC2)c1 0.56%, c1ccc(-c2nnc3ccc(N4CCCC4)nn23)cc1 13.9%, O=C(c1ccc(Br)o1)N1CCN(c2ccc3nnc(-c4ccc(F)cc4)n3n2)CC1 1.21%, COc1cc(F)ccc1CN1CCC(n2nccc2NC(=O)C2CCOC2)CC1 (configuration not stated) -1%, COc1ccc(-n2c(C)cc(C(=O)Cn3nnc4ccccc4c3=O)c2C)cc1 2.15%, Cc1cc(C(=O)Cn2nnc3ccccc3c2=O)c(C)n1-c1c(C)n(C)n(-c2ccccc2)c1=O 2.35%, CN(C)c1ccc(CN(CC2CCCO2)C(=O)c2cccs2)cc1 (configuration not stated) -0.5%, Cn1c(=O)c2c(n(Cc3ccccc3)c1=O)NC(=O)C2CC(=O)O (configuration not stated) 0.62%, Cc1ccccc1OCCC(=O)Nc1ccc2c(C)cc(=O)oc2c1 1.79%, CCC(C)n1c(SCC(=O)Nc2ccccc2C(F)(F)F)nc2ccsc2c1=O (configuration not stated) 13.6%, COCCN(C(=O)C(C)C)c1nnc(-c2ccc(C)cc2)s1 1.29%, COCCN(C(=O)C1CC1)c1nnc(-c2cccc(C)c2)s1 14%, C=CCc1cccc(/C=N/NC(=O)c2ccccc2OC)c1O 4.29%, O=C(O)c1cc([N+](=O)[O-])ccc1Nc1ccccc1 2.12%, O=C(O)c1ccccc1Nc1ccccc1C(=O)O 0.65%, O=C(O)c1ccccc1Nc1ccccc1 2.02%, COc1ccc(Nc2ccccc2C(=O)O)cc1 -0.36%, O=C(NCCOc1ccccc1Cl)c1ncn[nH]1 0.27%, CSc1ccc(S(=O)(=O)NCCSC(C)(C)C)cc1 -1.64%, COc1cc(CC2COC(c3ccc(O)c(OC)c3)C2COC(C)=O)ccc1O (configuration not stated) 5.55%, CCOC(=O)CCCNC(=O)CCNC(=O)c1ccc(OCCC(C)C)cc1 -2.65%, Cc1ccc(C(=O)N2CCN(c3ccc(NC(=O)c4cccs4)cc3)CC2)cc1 3.02%, Cc1ccc(OCc2cc(C(=O)NCc3cnn(-c4cccc(F)c4)c3)no2)cn1 -0.86%, Cc1nn(-c2ccccc2)c(C)c1/C=N/O 5.01%, Cc1nn(-c2ccccc2)c(C)c1/C=N/N1CCN(c2ccccc2)CC1 2.1%, CC(=O)N1c2ccccc2Nc2ccccc21 0.92%, CC(C)(C)C(=O)CC1(O)C(=O)N(Cc2ccccc2)c2ccccc21 (configuration not stated) 1.23%, COc1ccc(NC(=O)CSc2nc3ccccc3nc2N2CCCC2)cc1 5.07%, COc1cccc(NC(=O)CSc2nc3ccccc3nc2N2CCOCC2)c1 1.87%, Cc1cc(C)cc(NC(=O)CSc2nc3ccccc3nc2N2CCCCC2)c1 -0.51%, Cc1cccc(NC(=O)CSc2nc3ccccc3nc2N2CCCC2)c1 43.3%, O=C(CCN1c2ccccc2Sc2ccccc21)OCC(=O)N1CCN(C(=O)c2ccco2)CC1 5.26%, Cc1cc(C)cc(NC(=O)c2ccc(CNc3c(N4CCCC4)c(=O)c3=O)cc2)c1 2.89%

— PubChem BioAssay AID2391 (Southern Research Specialized Biocontainment Screening …, 2010)
